# Laboratory results: PubChem BioAssay AID540359 (Broad Institute, 2011)
# Measured potencies and affinities stand elsewhere. Active and inactive are the calls of the source. No rule for the calls is given here.
# Molecular target: UDP-galactopyranose mutase (Mycobacterium tuberculosis (strain ATCC 25618 / H37Rv)) (UniProt P9WIQ1)
# Experiment: UDP galactopyranose mutase inhibitors, Mycobacterium tuberculosis, cherry pick dose confirmation (AID 540359)
# Conditions: purified UGM enzyme, plate reader activity; series mostly up to 50 µM; activity change, negative = inhibition: at the top concentration
# Sequence of UDP-galactopyranose mutase (Mycobacterium tuberculosis (strain ATCC 25618 / H37Rv)) (P9WIQ1 whole entry, looked up): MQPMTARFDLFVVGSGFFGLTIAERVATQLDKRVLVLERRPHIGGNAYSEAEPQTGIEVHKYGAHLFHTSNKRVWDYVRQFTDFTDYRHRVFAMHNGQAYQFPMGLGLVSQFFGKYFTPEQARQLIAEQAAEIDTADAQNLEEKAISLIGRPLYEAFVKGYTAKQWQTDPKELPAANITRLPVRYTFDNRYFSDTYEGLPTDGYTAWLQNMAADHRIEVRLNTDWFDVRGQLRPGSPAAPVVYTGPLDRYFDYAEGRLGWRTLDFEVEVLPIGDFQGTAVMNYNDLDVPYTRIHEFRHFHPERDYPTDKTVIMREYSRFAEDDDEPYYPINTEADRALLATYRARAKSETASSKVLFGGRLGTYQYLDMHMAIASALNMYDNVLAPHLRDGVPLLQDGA
row,Structure (SMILES),"activity change, negative = inhibition"
1,O=S(=O)(Nc1cccnc1Cl)c1ccc(F)cc1,-4.01% (inactive)
2,COc1ccc(OC)c(/C=C2\Oc3cc(OCC(=O)N4CCC[C@H]4C(=O)O)ccc3C2=O)c1,-11% (inactive)
3,Cc1cc(C(=O)OCC(=O)Nc2c(Cl)cccc2Cl)c(C)o1,-2.82% (inactive)
4,COC(=O)C1=CC(C(=O)c2cccs2)=NN(c2ccc(OC)cc2)C1C(=O)OC (stereo not drawn),-9.84% (inactive)
5,CCc1ccc(C(CC(=O)c2ccc(Cl)cc2)C(=O)O)cc1 (stereo not drawn),-0.867% (inactive)
6,COc1ccc2c(c1)c1nc3ccccc3nc1n2CC(=O)OC(C)C,-3.78% (inactive)
7,COc1ccccc1N1N=C(C(=O)c2ccccc2)C2C(=O)N(c3ccc(Br)cc3)C(=O)C21 (stereo not drawn),-10.5% (inactive)
8,N=c1n(CCN2CCCC2)c2ccccc2n1CC(O)c1ccco1 (stereo not drawn),-7.28% (inactive)
9,Cc1ccccc1OCCn1cc(C(=S)N2CCCC2)c2ccccc21,-4.74% (inactive)
10,COc1ccc(C(=O)Oc2ccc(Br)cc2C(=S)N2CCOCC2)cc1,-6.52% (inactive)
11,COc1cccc(C(=O)OCC(=O)NCc2ccc3c(c2)OCO3)c1OC,-0.378% (inactive)
12,CCOC(=O)/C(C#N)=C1\CC2CCC1(C)C2(C)C (stereo not drawn),-1.94% (inactive)
13,COc1cc2c3nnc(-c4ccc(F)cc4)c-3cn(Cc3ccc(C)cc3)c2cc1OC,-15.2% (inactive)
14,CC1=Nc2ccccc2/C1=C\c1nc(-c2ccc(C(F)(F)F)cc2)oc1O,-9.96% (inactive)
15,COc1ccccc1NS(=O)(=O)c1cc(N)ccc1N1CCCC1,-3.52% (inactive)
16,CCOC(=O)C1CCCN(C(=O)C2c3ccccc3Oc3ccccc32)C1 (stereo not drawn),-19.5% (inactive)
17,CC(=O)NC(Cc1ccccc1)C(=O)OCC(=O)c1ccccc1 (stereo not drawn),-3.54% (inactive)
18,COc1ccc2[nH]c(C)c(CCN(Cc3cccs3)C(=S)Nc3ccccc3OC)c2c1,-8.12% (inactive)
19,Cc1n[nH]c(=O)c2c(NC(=O)CSc3nnc(-c4ccco4)n3C)oc(C)c12,-7.02% (inactive)
20,O=C(Nc1nccs1)c1ccc(-c2ccc([N+](=O)[O-])cc2)o1,8.63% (inactive)
21,N#CCCN(CCC#N)C(=O)C1c2ccccc2Oc2ccccc21,-9.14% (inactive)
22,CCOc1ccc(C(C(=O)NC2CCCC2)N(C(=O)CNC(=O)c2ccco2)c2cccnc2)cc1 (stereo not drawn),-2.17% (inactive)
23,COc1cc(OC)cc(C(=O)Nc2cc(C)nn2-c2ccccc2)c1,-2.8% (inactive)
24,O=C(COC(=O)COc1cccc(Br)c1)NCc1ccc2c(c1)OCO2,-0.801% (inactive)
25,CC(=O)N1CCN(S(=O)(=O)c2cccc(C(=O)NNC(=O)Cn3nc(C)cc3C)c2)CC1,-3.1% (inactive)
26,CCOc1cc(/C=C2\CCCc3c2nc2ccccc2c3C(=O)O)ccc1OC,-2.82% (inactive)
27,C=C1c2cc(C)ccc2NC(=O)N1c1ccc(C)cc1,-7.4% (inactive)
28,N#C/C(=C(/O)CSc1ccccc1C(=O)O)c1nc2ccccc2s1,-7.99% (inactive)
